Test results as given in the supplement of paper PMC10127200.
Where a name gives a salt, the structure may show the parent alone.

Assays:
Assay in all cases: Euclidean distance of Cell Painting phenotypic profile (signed KS, 77 features) to DMSO centroid (dimensionless distance); higher = stronger phenotypic change vs DMSO (phenoactivity)
Details in all cases: 48 h; 5 or 10 uM (library dependent)
[1] = tested on: 786-O
Procedure, shortened: (§1)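 Phenoactivity is computed as Euclidean distance to the median vehicle profile. The profiles, drawn from 77 Harmony features scored as signed Kolmogorov-Smirnov statistics versus same-plate vehicle wells, were corrected for plate position, correlation-weighted and replicate-averaged at the top dose. Stained cells were imaged confocally at 20X (9 fields/well) after 48 h with library compounds at 10 or 5 uM, 0.1% DMSO final, in five cancer lines and a healthy fibroblast line.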

[2] = tested on: A549
Procedure, shortened: as §1

[3] = tested on: DU145
Procedure, shortened: as §1

[4] = tested on: FB
Procedure, shortened: as §1

[5] = tested on: HEPG2
Procedure, shortened: as §1

[6] = tested on: OVCAR4
Procedure, shortened: as §1

Row | Compound | Euclidean distance [1] | Euclidean distance [2] | Euclidean distance [3] | Euclidean distance [4] | Euclidean distance [5] | Euclidean distance [6]
1 | CC[C@@H](CO)NC(=O)[C@@H]1C=C2c3cccc4c3c(cn4C)C[C@H]2N(C)C1 [Methysergide Maleate] | 0.845 | 0.577 | 0.772 | 0.909 | 0.822 | 1.34
2 | CC[N+](C)(CC)CCOC(=O)C(O)(c1ccccc1)c1ccccc1 [Methylbenactyzine Bromide] | 0.693 | 0.883 | 0.575 | 0.967 | 0.532 | 1.45
3 | CC[C@H]1CN2CC[C@H]1C[C@@H]2[C@@H](O)c1ccnc2ccc(OC)cc12 [Hydroquinidine] | 0.75 | 0.791 | 0.64 | 1.18 | 0.881 | 1.23
4 | NC[C@H](CC(=O)O)c1ccc(Cl)cc1 [(R)-baclofen] | 1.58 | 1.05 | 0.675 | 1.01 | 0.87 | 1.1
5 | C[C@@H]1CC[C@@]2(OC1)O[C@H]1C[C@H]3[C@@H]4CC=C5C[C@@H](O[C@@H]6O[C@H](CO)[C@@H](O[C@@H]7O[C@@H](C)[C@H](O)[C@@H](O)[C@H]7O)[C@H](O)[C@H]6O[C@@H]6O[C@@H](C)[C@H](O)[C@@H](O)[C@H]6O)CC[C@]5(C)[C@H]4CC[C@]3(C)[C@H]1[C@@H]2C [Dioscin] | 1.76 | 2.54 | 0.921 | 1.29 | 1.15 | 4.63
6 | CC1(C)CC(O)CC(C)(C)N1[O] [Tempol] | 0.822 | 0.85 | 1.18 | 1.49 | 0.827 | 0.934
7 | CCN(C)C(=O)Oc1cccc([C@H](C)N(C)C)c1 [Rivastigmine Tartrate] | 0.824 | 0.471 | 0.382 | 0.816 | 0.806 | 1.45
8 | CN1[C@@H]2CC[C@H]1C[C@@H](OC(=O)C(CO)c1ccccc1)C2 (some centres undefined) [Atropine] | 0.688 | 1.55 | 1.19 | 1 | 2.2 | 1.89
9 | CN1CCc2cc3c(cc2C1C1OC(=O)c2c1ccc1c2OCO1)OCO3 (single isomer, unassigned; (+)) [(+)-Bicuculline] | 1.27 | 0.94 | 0.878 | 0.836 | 0.778 | 1.48
10 | O=C(O[C@H]1C[C@H]2CC[C@@H](C1)[N+]21CCCC1)C(O)(c1ccccc1)c1ccccc1 [Trospium chloride] | 0.712 | 0.693 | 0.879 | 0.927 | 0.66 | 1.39
11 | Cn1c(COP(=O)(NCCBr)NCCBr)cnc1[N+](=O)[O-] [Evofosfamide (TH-302)] | 1.45 | 2.69 | 0.904 | 1.3 | 1.86 | 2.84
12 | C[C@]12N[C@H](Cc3ccccc31)c1ccccc12 [MK-801 (Dizocilpine)] | 0.525 | 0.829 | 1.2 | 0.635 | 1.41 | 1.23
13 | C/C=C(\C)C(=O)N[C@@H](c1ccccc1)[C@@H](O)C(=O)O[C@H]1C[C@@]2(O)[C@@H](OC(=O)c3ccccc3)[C@@H]3[C@]4(OC(C)=O)CO[C@@H]4C[C@H](O)[C@@]3(C)C(=O)[C@H](OC(C)=O)C(=C1C)C2(C)C [Cephalomannine] | 2.74 | 3.24 | 3.48 | 2.32 | 2.11 | 2.98
14 | C[S+]([O-])CCCCN=C=S (centres undefined) [sulforaphane] | 1.73 | 1.68 | 1.89 | 2.33 | 2.6 | 1.58
15 | CN1[C@@H]2C[C@@H](OC(=O)[C@H](CO)c3ccccc3)C[C@H]1[C@@H]1O[C@@H]12 [Scopolamine HBr trihydrate] | 1.03 | 1.25 | 1.17 | 1.06 | 0.452 | 0.796
16 | CC[C@@H](C(N)=O)N1CCCC1=O [Levetiracetam] | 1.07 | 1.76 | 0.591 | 1.12 | 0.604 | 1.81
17 | COC1=C[C@@H]2[C@@H]3Cc4ccc(OC)c(O)c4[C@]2(CCN3C)CC1=O [Sinomenine hydrochloride] | 0.472 | 0.883 | 1.1 | 1.15 | 0.751 | 0.824
18 | CC(C)(C)c1cc(C=C(C#N)C#N)cc(C(C)(C)C)c1O [Tyrphostin 9] | 3 | 2.48 | 1.41 | 1.32 | 0.766 | 1.95
19 | COCC1(CO)C(=O)C2CCN1CC2 (centres undefined) | 3.17 | 3.25 | 4.09 | 3.41 | 2.42 | 2.18
20 | NCC(O)c1ccc(O)cc1 (centres undefined) [(+.-)-Octopamine HCl] | 1.71 | 0.639 | 0.896 | 0.934 | 0.45 | 1.03
21 | N=C(N)NN [Aminoguanidine hydrochloride] | 0.96 | 1.11 | 0.602 | 0.888 | 0.598 | 0.998
22 | [O-][n+]1ccccc1[S-].[O-][n+]1ccccc1[S-].[Zn+2] [Zinc Pyrithione] | 6.27 | 4.94 | 7.6 | 6.01 | 5.34 | 6.33
23 | CN1CCN(c2nc3ccccc3nc2Cl)CC1 | 0.803 | 1.25 | 1.04 | 0.897 | 0.638 | 1.52
24 | c1ccc2c(c1)Nc1ccccc1S2 [Phenothiazine] | 0.657 | 0.876 | 0.829 | 1.1 | 1.4 | 0.881
25 | CC(=O)NC1CCSC1=O (centres undefined) [Citiolone] | 1.19 | 0.873 | 0.825 | 1.06 | 0.461 | 1.71

Row | Compound | Euclidean distance [1] | Euclidean distance [2] | Euclidean distance [3] | Euclidean distance [4] | Euclidean distance [5] | Euclidean distance [6]
26 | O=[N+]([O-])c1ncc[nH]1 [Azomycin] | 1.03 | 1.17 | 1.36 | 1.09 | 1.54 | 0.81
27 | O=C(O)CNC(=O)C1C(=O)N(C2CCCCC2)C(=O)N(C2CCCCC2)C1=O | 1.18 | 0.61 | 1.4 | 1.16 | 1.1 | 0.706
28 | COc1ccc2[nH]cc(CCN)c2c1 [5-Methoxytryptamine] | 0.978 | 0.912 | 0.758 | 1.38 | 0.952 | 0.882
29 | CCCCCc1cc(O)cc(O)c1 [Olivetol] | 1.12 | 0.742 | 0.801 | 0.7 | 0.393 | 0.946
30 | CC(=O)OCC1=C(C(=O)O)N2C(=O)[C@@H](N)[C@H]2SC1 [7-Aminocephalosporanic acid] | 1.45 | 0.819 | 1.16 | 1 | 0.55 | 0.832
31 | CCNC1(c2cccs2)CCCCC1=O (centres undefined) [Tiletamine Hydrochloride] | 1.22 | 1.39 | 1.26 | 1.39 | 0.678 | 1.75
32 | COc1ccc(C(=O)O)cc1OC [Veratric acid] | 0.978 | 0.85 | 1.2 | 0.896 | 1.05 | 0.931
33 | CCC(COC(=O)c1cc(OC)c(OC)c(OC)c1)(c1ccccc1)N(C)C (centres undefined) [Trimebutine] | 0.93 | 0.4 | 0.604 | 0.704 | 1.26 | 0.747
34 | CCN1CCN(C(=O)Cc2ccc(Nc3ncc(F)c(Nc4ccc(C(=O)Nc5ccccc5Cl)cc4)n3)cc2)CC1 [Aurora A Inhibitor I] | 5.7 | 4.77 | 1.39 | 3.33 | 4.52 | 3.43
35 | CCC1(c2cccc(O)c2)CCCCN(C)C1 (centres undefined) [Meptazinol HCl] | 1.46 | 1.09 | 0.6 | 0.726 | 0.404 | 0.921
36 | Cc1ccc(-n2nccn2)c(C(=O)N2CCN(c3nc4cc(Cl)ccc4o3)CC[C@H]2C)c1 [Suvorexant (MK-4305)] | 0.574 | 1.02 | 0.945 | 0.9 | 2.25 | 0.979
37 | O=P(O)(NCCCl)NCCCl [Palifosfamide] | 1.23 | 0.923 | 1.53 | 1.11 | 0.698 | 1.21
38 | CN(C)C(=O)Oc1cc(OC(=O)N(C)C)cc(C(O)CNC(C)(C)C)c1 (centres undefined) [Bambuterol HCl] | 0.701 | 0.719 | 1.13 | 1.12 | 0.521 | 1.48
39 | O=C1C=C2C=C[C@@H]3C[C@@]2(O1)[C@H]1CCCCN31 [Securinine] | 0.99 | 1.25 | 1.42 | 1.78 | 1.08 | 1.74
40 | NC(=O)CN1CC(c2ccccc2)CC1=O (centres undefined) [Phenylpiracetam] | 1.05 | 1.45 | 0.789 | 0.956 | 0.413 | 1.3
41 | CCC(=O)CCCCC[C@@H]1NC(=O)[C@H]2CCCCN2C(=O)[C@H]([C@@H](C)CC)NC(=O)[C@H](Cc2cn(OC)c3ccccc23)NC1=O [Apicidin] | 3.74 | 3.31 | 1.07 | 2.16 | 1.52 | 1.84
42 | O=C(CC1NCCCC1O)Cn1cnc2cc(Br)c(Cl)cc2c1=O (centres undefined) [Halofuginone] | 3.67 | 3.22 |  | 3.62 | 3.81 | 3.65
43 | N#Cc1ccc(N2CCC[C@@H]2[C@@H](O)C(F)(F)F)cc1C(F)(F)F [Ligandrol (LGD-4033. VK-5211)] | 1.52 | 1.1 | 0.95 | 1.1 | 0.87 | 1.15
44 | COc1ccc(C=O)cc1 [p-Anisaldehyde] | 1.24 | 0.754 | 0.627 | 0.751 | 0.785 | 1.16
45 | CO[C@]12C[C@@H](COC(=O)c3cncc(Br)c3)CN(C)[C@@H]1Cc1cn(C)c3cccc2c13 [Nicergoline] | 1.37 | 0.701 |  | 0.963 | 0.72 | 0.762
46 | COC1=C[C@@H]2[C@@H]3Cc4ccc(OC)c(O)c4[C@]2(CCN3C)CC1=O [Sinomenine] | 0.934 | 0.651 |  | 0.89 | 0.668 | 0.854
47 | C[C@]12CCC(=O)C(O)=C1CC[C@@H]1[C@@H]2CC[C@]2(C)C(=O)CC[C@@H]12 [Formestane] | 1.02 | 0.913 |  | 1.08 | 0.763 | 0.703
48 | CNC(=O)Oc1cccc2ccccc12 [Carbaryl] | 1.83 | 1.3 | 0.843 | 0.842 | 0.501 | 1.03
49 | COc1ccc(C(=O)N2CCCC2=O)cc1 [Aniracetam] | 0.962 | 1.09 |  | 1.01 | 0.635 | 1.07
50 | Cc1cccc(C)c1NC(=O)CN1CCCC1=O [Nefiracetam] | 1.15 | 0.499 |  | 0.708 | 1.11 | 1.2
